# IL-1B inflam inh: inflammasome signaling inhibition, IL-1 beta readout; activity change, % at 57.5 µM; 360,000 compounds, 4.7% hits; THP-1 LPS/ATP IL-1B secretion, AlphaLISA, 16 h; active compounds read low; in the data active = activity change below about -50%; inconclusive = mostly about -30% to -49%; note: % is set by controls: 0 for no effect and ±100 for the full control effect
#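 Secreted IL-1B measured by AlphaLISA bead assay after 16 h compound exposure of THP-1 cells; compounds (final up to 57.5 uM) added 1 h before LPS (250 ng/mL) and ATP (1.25 mM) stimulation; lower signal means less secretion.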
# TDP1 cell CPT: growth inhibition of DT40 Tdp1-/-;hTDP1 cells with camptothecin (screen for TDP1 inhibitors) | chicken DT40 Tdp1-/-;hTDP1 cells + 20 nM CPT, ATP luminescence, 48 h | Potency, µM (titrated, usually from 46.2 µM), without a hit: at the highest dose activity change, negative = growth inhibition, actives largely listed as inhibitors | 420,000 compounds, 12% hits; note: potency is the fitted concentration of half-maximal effect; % is set by controls: 0 for no effect and ±100 for the full control effect; nearly all actives have a fitted effect of over 55% in size
#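 Chicken DT40 Tdp1-/- cells stably complemented with human TDP1 were seeded at 400 cells/well in medium containing 20 nM camptothecin, exposed to pin-transferred compounds, and grown at 37 °C for at least 48 hr. Viability was read as ATP luminescence.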
# TDP1 block: blocks human tyrosyl-DNA phosphodiesterase 1. Q9NUW8. recombinant TDP1, AlphaScreen DNA substrate cleavage. Potency, µM (series often up to 130 µM), without a hit: at the highest dose activity change, negative = inhibition, most hits filed as inhibitors. 350,000 compounds, 0.28% hits; note: potency is the fitted concentration of half-maximal effect; % is set by controls: 0 for no effect and ±100 for the full control effect; nearly all actives have a fitted effect of over 40% in size
# Target sequence (Q9NUW8 whole entry, looked up): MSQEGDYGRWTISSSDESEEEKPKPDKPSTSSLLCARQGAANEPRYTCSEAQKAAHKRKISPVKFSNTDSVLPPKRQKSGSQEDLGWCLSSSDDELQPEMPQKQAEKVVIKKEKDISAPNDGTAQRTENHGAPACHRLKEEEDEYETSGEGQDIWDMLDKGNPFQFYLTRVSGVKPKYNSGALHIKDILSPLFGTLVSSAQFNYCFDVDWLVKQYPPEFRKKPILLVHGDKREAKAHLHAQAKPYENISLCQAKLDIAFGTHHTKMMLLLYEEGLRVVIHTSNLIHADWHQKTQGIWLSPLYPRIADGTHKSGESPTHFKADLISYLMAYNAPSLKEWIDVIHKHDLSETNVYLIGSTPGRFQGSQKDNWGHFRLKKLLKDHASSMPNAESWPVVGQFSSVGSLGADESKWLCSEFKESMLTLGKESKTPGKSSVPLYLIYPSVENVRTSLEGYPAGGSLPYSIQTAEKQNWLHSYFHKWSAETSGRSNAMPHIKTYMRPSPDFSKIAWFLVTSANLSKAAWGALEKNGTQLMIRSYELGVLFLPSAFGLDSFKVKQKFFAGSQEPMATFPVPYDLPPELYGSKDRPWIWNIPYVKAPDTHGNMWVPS
#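 Recombinant E. coli-expressed Tdp1 (1 nM) preincubated with compound 15 min at RT, then 5'-biotin/3'-phosphotyrosine-FITC DNA substrate (15 nM) added for 5 min. AlphaScreen beads (10 ug/ml) added, 10 min RT; tyrosine-FITC cleavage read as signal loss.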
# DT40 TDP1 no CPT: qHTS for Inhibitors of human tyrosyl-DNA phosphodiesterase 1 (TDP1): qHTS in cells in absence of CPT; 420,000 compounds, 15% hits; Potency, µM (top dose mostly 46.2 µM), without a hit: top-dose activity change, negative = growth inhibition, hits mostly inhibitors; DT40 Tdp1-/- hTDP1 cells, no CPT, ATP luminescence, 48 h; note: potency is the fitted concentration of half-maximal effect; % is set by controls: 0 for no effect and ±100 for the full control effect; nearly all actives have a fitted effect of over 55% in size
#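 Cells were dispensed at 400 per well, compounds added by pin tool, plates incubated ≥48 hr at 37 °C, then CellTiter-Glo added for 30 min at room temperature before luminescence reading. Line: DT40 Tdp1-/- complemented with hTDP1; camptothecin omitted.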
# TGFb inhibitor: inhibitors of TGF-b signaling | HepG2 CAGA-GFP TGF-b/SMAD3 reporter, GFP fluorescence, 18 h; TGF-beta stimulated, 500 pg/mL final | Potency, µM (highest dose often 46.1 µM), for inactives: top-dose activity, negative = inhibition, hits mostly inhibitors | 410,000 compounds, 1.2% hits; note: potency is the fitted concentration of half-maximal effect; % is set by controls: 0 for no effect and ±100 for the full control effect; nearly all actives have a fitted effect of over 65% in size
#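 Inhibition was scored as loss of TGF-beta-induced (500 pg/mL final, 18 hours, 37 degrees C) GFP in HEPG2 cells carrying a CAGA-GFP reporter, in DMEM with 1% FBS. Well GFP was summed per cell; Activity was normalised to unstimulated and stimulated DMSO wells, then concentration-response fitting.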
# HepG2 viability: kills HepG2 cells in TGF-b inhibitor counter-screen. HepG2 CAGA-GFP viability, ATP luminescence, 18 h. 410,000 compounds, 0.76% hits. Potency, µM (titrated, usually from 46.1 µM), for the others: at the top dose activity change, negative = cytotoxicity, actives largely listed as cytotoxic; note: potency is the fitted concentration of half-maximal effect
#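 CellTiter-Glo luminescence gave cytotoxicity after 18 hours at 37 degrees C. The cells were HepG2 CAGA-GFP in 1% FBS DMEM, stimulated with 500 pg/mL TGF-beta after compound addition. %Activity was normalised to no-cell wells (complete cell-killing) and DMSO (no toxicity), and curves were fitted and classified.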
# * hit, by the source's call; u = inconclusive; x = not tested or not shown; [ ] = remark or other dose. Most compounds without a hit are left out; they make up all but 18% or so of the library. Unless noted, calls come from the whole dose curve; as a rule, active = well fitted curve in the direction sought with a large enough effect; inconclusive = small, poorly fitted or top-dose-only effect, or another doubt; inactive = no such curve, though single readings can be large; an effect the other way counts as inactive or inconclusive.
SMILES,IL-1B inflam inh,TDP1 cell CPT,TDP1 block,DT40 TDP1 no CPT,TGFb inhibitor,HepG2 viability
O=C(c1ccco1)N1CCN(C(=O)c2cnn(-c3ccc(Cl)cc3)c2C2CCNCC2)CC1,13,13%,1%,0%,0%,-6%
Cc1ccc2c(c1)N(CCCC(=O)NCc1ccc3c(c1)OCO3)C(=O)CO2,-6,-3%,5%,-19%,-11%,-3%
C[C@@H]1OC(C2CCCCC2)N(C)[C@H]2C[C@H]3c4[nH]c5ccccc5c4CCN3C[C@@H]12 (some centres not stated),-11,21µM*,x,u,-26%,-9%
COCCOC(=O)C1=C(C)NC(SCC(=O)NC(C)(C)C)=C(C#N)C1c1ccco1 (configuration not stated),-3,26µM*,4%,23µM*,-8%,3%
Cc1cccc(NC2(C(=O)O)CCCC2)c1,26,12%,x,u,0%,0%
COc1ccc(-c2ccc(NS(=O)(=O)c3ccc(C(C)=O)cc3)cc2)nn1,x,-28%,2%,-22%,-25%,-29%
CCCN1CCN(c2ncnc3sc(C(=O)Nc4ccc(C(C)C)cc4)c(C)c23)CC1,x,21µM*,1%,u,u,-39%
Cc1ccccc1C(C)NC(=O)COC(=O)Cn1cc(C(F)(F)F)ccc1=O (configuration not stated),39,u,0%,5%,3%,3%
CO[C@H]1C=CO[C@]2(C)Oc3c(C)c(O)c4c(O)c(c5c(c4c3C2=O)NC2(CCN(CC(C)C)CC2)N=5)=NC(=O)C(C)=CC=C[C@@H](C)[C@@H](O)[C@@H](C)[C@@H](O)[C@@H](C)[C@@H](OC(C)=O)[C@@H]1C,x,x,15%[21 µM],x,x,x
CCn1c(SCC(=O)N2c3ccccc3Sc3ccccc32)nc2c1c(=O)n(C)c(=O)n2C,19,u,1%,u,7%,-17%
CCc1ccccc1NC(=O)N1CCOc2ccccc21,x,u,4%,-45%,-2%,0%
O=S(=O)(c1ccccc1)c1nc(-c2ccccc2Cl)oc1N1CCCCCC1,x,u,8%,21µM*,5%,-6%
COc1ccc(CN2C(=O)c3ccccc3C2=O)cc1,-11,22%,x,-1%,4%,-6%
COc1cccc(C(=O)N2CCc3c(C(=O)NC(C)c4ccco4)c(OC)cc(=O)n3CC2)c1OC (configuration not stated),x,9%,x,1%,x,x
CCOC(=O)C1CCCN(C(=O)Cn2ncc3c([nH]c4ccccc43)c2=O)C1 (configuration not stated),-84*,u,1%,u,u,-15%
CC(C)n1cc(C#N)c(N)n1,18,4%,x,-5%,-18%,1%
Cc1ccc(C)c(N2CCN(C(=O)C3CCC(CNS(=O)(=O)c4ccc(Br)s4)CC3)CC2)c1 (configuration not stated),x,5.8µM*,-2%[12.3 µM],5.8µM*,-11%,-9%
CN(CC(=O)Nc1ccc(Cl)c(C(F)(F)F)c1)C(=O)c1ccc(OCC2CCCO2)cc1 (configuration not stated),-22,18µM*,0%,16µM*,u,14%
Cc1ccc(-c2cn(-c3cccc(Cl)c3)c(S(=O)(=O)CC(=O)Nc3cccc(C)c3)n2)cc1,x,16µM*,6%,u,u,-28%
O=C1c2ccccc2CCC1CNCCc1ccc(O)cc1 (configuration not stated),x,-83%,4%,21µM*,x,x
Cc1cc(N=Nc2ccccc2)cc(C)c1NC(=O)C(F)(F)F,u,u,x,u,-30%,1%
Cc1nc2nc(SCC(=O)NCc3ccccc3)nn2c(C)c1Cc1ccccc1Cl,x,u,3%,u,-15%,2%
Cc1c(NS(=O)(=O)c2cc(C(=O)NCCN(C)C)ccc2Cl)c(=O)n(-c2ccccc2)n1C,-8,4%,x,0%,44%,7%
Cc1[nH]c(N=Nc2ccccc2)nc1N=Nc1ccccc1,98,5.8µM*,12%,5.8µM*,u,-19%
CC(=O)NC(c1cccc([N+](=O)[O-])c1)c1c(OC(C)=O)ccc2ccccc12 (configuration not stated),-1,-28%,x,u,-26%,-9%
SMILES,IL-1B inflam inh,TDP1 cell CPT,TDP1 block,DT40 TDP1 no CPT,TGFb inhibitor,HepG2 viability
CCOC(=O)N1CCN(C(=O)c2cc(COc3ccc(F)cc3F)on2)CC1,8,u,3%,u,6%,-10%
COc1ccc(OC)c(NC(=O)c2cccc(N3C(=O)C4C5C=CC(C6CC56)C4C3=O)c2)c1 (configuration not stated),-3,16µM*,8%,12µM*,u,-16%
Cc1c(CCC(=O)N[C@@H](C)C(=O)O)c(=O)oc2cc3oc4c(c3cc12)CCCC4,10,3%,x,1%,2%,-12%
Cc1ccc(C(=O)NC(=S)Nc2ccc(N3CCOCC3)cc2)cc1C,0,u,10%,15µM*,-2%,-24%
Cc1cc(C)c2nc(C)cc(Nc3ccc(C(=O)N(C)C)cc3)c2c1,12,18%,0%,-10%,22%,35%
Cc1cccc(OCC(O)CN2CCc3ccccc3C2)c1 (configuration not stated),-21,u,6%,u,14%,-7%
Cc1cc(C)cc(Nc2nc3cc(Cl)c(Cl)cc3nc2-n2nc(C)cc2C)c1,x,2%,-4%[12.3 µM],-1%,17%,1%
CCCCCCCCCCN(CCCCCCCCCC)c1ccccc1,x,u,x,u,-5%,-26%
Cn1c(SCC(=O)NCc2ccco2)nnc1-c1c[nH]c2ccccc12,10,21µM*,3%,-23%,-1%,2%
Cn1c(=O)c2c(nc(N3CCN(Cc4ccccc4)CC3)n2CCCc2ccccc2)n(C)c1=O,0,12µM*,2%,18µM*,15%,2%
CCn1c(=O)c(C(=O)NCc2ccc(Cl)cc2)c(O)c2ccccc21,20,21µM*,x,u,26%,3%
O=C1CN(C(=O)c2ccccc2C(=O)O)c2ccccc2N1,-2,-3%,x,-2%,6%,-6%
COc1ccc(C(=O)N(c2ccccn2)C2CCCCC2)c(OC)c1,14,8%,9%,13%,-5%,9%
Cc1ccc(C)c(N2CCN(C(=O)c3ccc4c(c3)N(Cc3ccc(F)cc3)C(=O)c3ccccc3S4=O)CC2)c1 (configuration not stated),x,18µM*,9%,10µM*,-9%,6%
c1ccc(CNc2nc(-c3ccccc3)nc3ccccc23)cc1,-89*,-18%,x,-20%,u,-24%
COCc1cc(C)nc(N/N=C/c2ccc(-c3ccc(C(=O)O)c(Cl)c3)o2)c1C#N,x,x,28µM*,x,x,x
CCCCn1cc(S(=O)(=O)c2ccc(OC)cc2)c(=O)c2cc(F)c(N3CCCC3)cc21,x,12µM*,-5%,10µM*,1%,-28%

# From PubChem
